HP1b chromo inh: HP1-beta chromodomain-methylated histone interaction inhibition; P83916; AlphaScreen HP1-beta / biotin-H3K9me3 peptide binding; Potency, µM (top dose mostly 114 µM), without a hit: at the highest dose activity change, negative = inhibition, actives largely listed as inhibitors; 390,000 compounds, 0.56% hits; further: potency means the concentration at half of the fitted maximal effect; nearly all actives have a fitted effect of over 70% in size
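Compound inhibition of the preformed complex between 50 nM HP1-beta and 50 nM biotinylated H3K9me3 peptide was read by AlphaScreen. Buffer was PBS pH 7.4 with 0.01% Tween-20. Incubations ran 30 min at room temperature, with 10 ug/mL donor/acceptor beads.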
PLK1 PBD block: blocks phosphopeptide binding to human PLK1 polo-box domain | 360,000 compounds, 2.8% hits | AID 720504 | Plk1 PBD binding of FITC phosphopeptide, fluorescence polarization | Potency, µM, inactives show max response, negative = inhibition, most hits filed as inhibitors | P53350; further: potency means the concentration at half of the fitted maximal effect; series mostly up to about 57 µM; on the % scale 0 is the no-effect control and ±100 the full control effect; nearly all actives have a fitted effect of over 65% in size
BAZ2B block: BAZ2B (human) inhibition | 360,000 compounds, 4.4% hits | AlphaScreen BAZ2B-H3K14Ac peptide displacement | Potency, µM (highest dose often 114 µM), for inactives: at the highest dose activity change, negative = inhibition, hits mostly inhibitors | Q9UIF8 | AID 504333; further: potency means the concentration at half of the fitted maximal effect; on the % scale 0 is the no-effect control and ±100 the full control effect; nearly all actives have a fitted effect of over 60% in size
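Protein-peptide AlphaScreen: BAZ2B 50 nM, b-H3K14Ac 50 nM, 1x PBS pH 7.4 + 0.01% Tween-20. Preincubation 30 min RT; cpd 30 min RT (top 110 uM); beads 20 min RT, light-protected.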
JMJD2A Tudor: blocks the human JMJD2A Tudor domain; O75164; AlphaScreen JMJD2A-Tudor / H3K4me3 peptide binding; Potency, µM (series often up to 114 µM), for the others: at the top dose activity change, negative = inhibition, hits mostly inhibitors; 390,000 compounds, 4.4% hits; AID 504339; further: potency means the concentration at half of the fitted maximal effect; on the % scale 0 is the no-effect control and ±100 the full control effect; nearly all actives have a fitted effect of over 50% in size
G9a inh: blocks human histone lysine methyltransferase G9a | G9a H3K9 monomethylation, AlphaScreen, 2 h | AID 504332 | Potency, µM (top dose mostly 102 µM), inactives show at the highest dose activity, negative = inhibition, actives largely listed as inhibitors | 350,000 compounds, 8.8% hits; further: potency means the concentration at half of the fitted maximal effect; on the % scale 0 is the no-effect control and ±100 the full control effect; nearly all actives have a fitted effect of over 75% in size
Target sequence (Q96KQ7 913-1193 limits assumed): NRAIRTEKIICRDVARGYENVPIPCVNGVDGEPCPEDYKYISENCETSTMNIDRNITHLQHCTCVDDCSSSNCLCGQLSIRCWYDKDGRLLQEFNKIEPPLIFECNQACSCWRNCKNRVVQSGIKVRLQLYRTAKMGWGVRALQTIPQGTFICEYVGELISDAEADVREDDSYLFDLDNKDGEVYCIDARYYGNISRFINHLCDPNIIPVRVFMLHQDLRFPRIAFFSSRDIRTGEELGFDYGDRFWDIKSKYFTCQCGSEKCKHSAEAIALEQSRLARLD
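G9a (20 nM) was preincubated 15 min with compound, then reacted 2 h at room temperature with 500 nM biotin-H3K9 peptide and 20 µM SAM. Monomethyl-H3K9 detected by AlphaScreen using anti-H3K9me1 antibody.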
PI5P4Ka inh: inhibitors of human PI5P4K alpha. max response, %. AID 652105. 330,000 compounds, 1.2% hits. PI5P4Kalpha enzyme, ADP-Glo luminescence, 60 min; active compounds read low; active means max response of -50% or lower; inconclusive means between -30% and -50%; inactive means -30% or higher; further: value at the top dose of about 77 µM; on the % scale 0 is the no-effect control and ±100 the full control effect
Target sequence (P48426 whole entry, looked up): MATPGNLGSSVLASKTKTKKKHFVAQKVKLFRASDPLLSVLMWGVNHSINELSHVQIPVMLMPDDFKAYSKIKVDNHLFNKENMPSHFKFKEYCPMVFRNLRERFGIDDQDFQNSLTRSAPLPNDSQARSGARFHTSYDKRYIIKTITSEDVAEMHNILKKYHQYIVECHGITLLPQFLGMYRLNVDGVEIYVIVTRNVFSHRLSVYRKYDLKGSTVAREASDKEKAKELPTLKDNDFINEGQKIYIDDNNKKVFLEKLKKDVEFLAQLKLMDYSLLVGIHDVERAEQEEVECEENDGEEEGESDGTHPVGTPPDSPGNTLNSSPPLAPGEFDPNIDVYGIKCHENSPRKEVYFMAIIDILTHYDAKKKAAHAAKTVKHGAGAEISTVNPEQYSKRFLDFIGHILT
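Quantitative HTS of the MLSMR library against PI5P4Kalpha with substrate. ATP added last at 5 microM final; room temperature, 60 minutes. Remaining ATP depleted, ADP converted and read as luminescence.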
* marks the source's active call; other numbers are inactive results; u = inconclusive; x = not tested or not shown; [ ] = dose if it differs, or a comment. Sampled rows, rich in hits. Any-hit rate of the full collection: about 12%. Unless noted, the call rests on the fitted dose curve; in most records, active means well fitted curve in the direction sought with a large enough effect; inconclusive means small, poorly fitted or top-dose-only effect, or another doubt; inactive means no such curve, though single readings can be large; an effect the other way counts as inactive or inconclusive.

SMILES | HP1b chromo inh | PLK1 PBD block | BAZ2B block | JMJD2A Tudor | G9a inh | PI5P4Ka inh
COc1ccccc1CN(C)CC(=O)Nc1cccc(S(=O)(=O)N2CCCC2)c1 | -16.9% | 3.7% | x | 0.794µM* | x | -9.6
CCOc1ccc(N2C(=O)CSC2=S)cc1 | 48.0% | -8.6% | -23.7% | -5.8% | -24.1% | 0.4
Cc1cccc(NC(=O)c2c(NC(=O)C(F)(F)F)sc3c2CCCCC3)c1 | -9.1% | x | -38.1% | u | u | x
NC(=O)CC[C@@H]1NC(=O)[C@H](CO)NC(=O)c2cc([N+](=O)[O-])cc(I)c2NCC[C@@H](C(N)=O)NC(=O)[C@H](Cc2ccc(O)cc2)NC1=O | x | x | 56.2µM* | x | 7.94µM* | x
CCCNC(=O)C(Cc1ccccc1)NC(=O)Cc1ccccc1 (configuration not stated) | 64.9% | 1.1% | -5.5% | 4.9% | -2.1%[2.33 µM] | 5.9
COc1cc2nc(C3CCC3)n(NC(=O)C3CCC3)c(=O)c2cc1OC | -12.2% | 23.8µM* | 6.3% | u | 0.9%[59 µM] | -8.2
Cc1ccc(OCCOCCN2CCCC2)c(Br)c1 | u | -10.9% | 56.2µM* | 28.2µM* | 35.5µM* | -1.6
O=S(=O)(NCc1cc(-c2ccccc2Cl)no1)c1ccc(Cl)cc1 | u | 3.77µM* | 4.6% | u | 43.3% | u
O=C(NCCNC(=O)c1ccccc1O)c1ccccc1O | 28.7% | 3.4% | u | -20.9% | -9.1%[0.501 µM] | 9.2
Cc1oc(-c2ccc(F)cc2)cc1-c1nn2c(-c3ccoc3C)nnc2s1 | u | u | 35.5µM* | 89.1µM* | u | -74.4*
C#CCOCCOCCOCCNc1nc(N2CCN(C(=O)CCCCCCCCCCNC(=O)[C@H](CCCN=C(N)N)n3cc(C[C@@H](C)CC)nn3)CC2)nc(N2CCN(C(=O)CCCCCCCCCCNC(=O)[C@@H]([C@H](C)CC)n3cc(CCCCCN)nn3)CC2)n1 | x | x | 56.2µM* | x | 10.4%[2.33 µM] | x
Cc1ccc(S(=O)(=O)NNc2nc3ccccc3nc2C(F)(F)F)cc1 | -84.7% | 8.44µM* | 44.7µM* | 35.5µM* | 1.41µM* | -20.7
Cc1nn(C)c(C)c1NC(=O)CSc1nc(C2CC2)nc2c1cnn2-c1ccccc1 | 75.6% | -18.0% | 8.2% | -4.6%[57.1 µM] | 3.3%[59 µM] | 0.3
NC[C@@H]1O[C@H](C23CC4CC(CC(C4)C2)C3)Cc2c1ccc(O)c2O | -3.3% | -13.2% | u | u | 15.8µM* | -4.0
CC(C)c1ccc(NC(=O)C2CCN(c3ncnc4c3nc3n4CCCCC3)CC2)cc1 | -7.9% | 29.9µM* | -16.7% | u | -14.5% | 6.7
CC#CC[N+](C)(C)CCCCCCCCCC | 34.6% | 6.7% | 7.6% | -2.1% | 12.5%[12.7 µM] | -0.7
COc1ccc(CCNC(=O)CCCCn2c(=O)c3ccccc3n(Cc3cccc(C)c3)c2=O)cc1OC | 26.8% | x | -10.0% | -19.1% | -3.7%[59 µM] | x
CCOc1ccc(-c2cc(C(=O)N3CCN(c4cccc(C)c4)C(C)C3)c3ccccc3n2)cc1 (configuration not stated) | 44.3% | x | 2.9% | -30.6% | u | x
COc1ccc(NC(=O)Nc2ccccc2F)cc1 | 22.7% | -1.0% | 12.5% | -5.5% | 11.0% | x
COc1ccc(C(=O)Nc2ccccc2N2CCN(C(=O)c3ccccc3)CC2)cc1Br | 30.4% | -3.4% | -9.1% | -21.2% | 25.5% | 17.4
O=C(N/N=C/c1coc2ccccc2c1=O)c1ccccc1 | 34.5% | u | -20.9% | -9.3% | u | u
Cc1cc(C)cc(NC(=O)c2cc(C)nc3c2c(C)nn3-c2ccccc2)c1 | 29.8% | x | 4.6%[57.1 µM] | 0.6% | -7.8%[59 µM] | x
CCn1c(SCC(=O)N2CCN(c3ccccc3F)CC2)nnc1-c1ccoc1C | -25.8% | u | -29.7% | 50.1µM* | u | 2.3
CC1(C)CC[C@]2(CO)CC[C@]3(C)C(=CCC4[C@@]5(C)CC[C@H](O)[C@@](C)(CO)C5CC[C@]43C)[C@@H]2C1 (some centres not stated) | 26.6% | -4.3% | x | -16.9% | x | u
Cc1cccc(-n2c(=O)c3c(c4cc(C)ccc4n3C)n(CC(=O)Nc3ccc(C)cc3C)c2=O)c1 | 44.4% | x | 0.1% | 2.1% | 1.0%[59 µM] | x
SMILES | HP1b chromo inh | PLK1 PBD block | BAZ2B block | JMJD2A Tudor | G9a inh | PI5P4Ka inh
Cc1cc(C)c2c(c1)/C(=N/Nc1ccc(S(N)(=O)=O)cc1[N+](=O)[O-])CCC2 | 13.6%[57 µM] | -4.8% | -31.6% | -15.5% | 39.8µM* | -3.8
Cc1ccc(NC(=O)CCC(=O)N2CCSc3ccccc32)cc1 | 45.6% | x | -20.3% | -6.6% | 0.0%[59 µM] | x
O=C(Nc1cccc(C(=O)N2CCOCC2)c1)c1ccccc1Cl | 10.9% | -5.9% | -3.1% | -23.3% | x | -0.9
Cc1cccc(Nc2nnc(SC/C(O)=C(\C#N)c3nc4ccccc4[nH]3)s2)c1C | -3.6% | -20.8% | -3.8% | -35.6% | u | -59.3*
Cc1cccc(Nc2ccc([N+](=O)[O-])cc2C(=O)O)c1 | 0.3% | -9.4% | 50.1µM* | u | 1.41µM* | 1.0
COc1ccc(-c2ccc(=O)n(Cc3cccc([N+](=O)[O-])c3)n2)cc1 | 0.4%[57 µM] | -8.9% | u | u | -15.3%[59 µM] | 1.5
CCN1CCN(C(=O)c2ccc(Cl)c(S(=O)(=O)N(C)c3ccccc3)c2)CC1 | 13.6% | -4.0% | -0.8% | -8.8% | 17.8µM* | 2.6
O=C(O)/C=C/c1coc2ccccc2c1=O | 62.1% | -15.3% | -2.7% | -7.9% | 15.0%[59 µM] | -9.9
COc1ccccc1CN1C(=O)CNC1=S | 14.6%[57 µM] | -5.4% | -4.1% | -12.5% | -0.8% | 0.1
COc1cccc(CN2CCc3[nH]c(=S)[nH]c(=O)c3C2)c1 | 46.9% | -6.6% | -13.4% | -15.4% | 44.7µM* | -4.2
Cc1ccc(-n2c(SCCN)nnc2-c2cccc(C)c2)cc1 | 42.9% | -21.1% | 79.4µM* | -16.2%[11.4 µM] | 4.8%[59 µM] | -6.7
Cc1ccc(CNC(=O)NCc2noc3ccc(C)cc23)cc1 | 38.0% | x | -0.7% | 13.6% | 7.0%[59 µM] | x
Cc1cc(=O)n2c(C(=O)Nc3ccc(C(=O)OC(C)C)cc3)c(C(=O)Nc3ccccc3)sc2n1 | 62.0% | u | -20.8% | -18.5% | 44.7µM* | -2.9
N#Cc1c(N)oc(-c2cccs2)c1-c1cccs1 | 5.0% | -22.9% | -11.3% | u | 12.6µM* | -28.8
Cc1ccc(N(C(=O)Cn2nnc3ccccc32)C(C(=O)NCc2ccco2)c2ccc(C)o2)cc1 (configuration not stated) | 5.1% | -6.2% | -36.6% | -12.3% | u | 0.6
CC1(C(=O)NS(=O)(=O)c2cccc(F)c2)CCN1C(=O)CC1CCCCC1 (configuration not stated) | x | -7.9% | x | x | x | 1.9
O=C(COC(=O)C12CC3CC(CC(C3)C1)C2)Nc1ccc2[nH]c(=O)[nH]c2c1 | 31.6% | 2.2% | -27.2% | -10.3% | 7.9% | 5.0
CCOC(=O)c1c(C)oc2ncnc(Nc3ccc(OC)c(OC)c3)c12 | 14.4% | x | 2.2% | -12.2% | 8.3%[59 µM] | x
Clc1cccc(Cl)c1C1Nc2cccc3cccc(c23)N1 | u | -7.3% | 25.1µM* | 44.7µM* | 15.8µM* | -1.4
COC(=O)c1ccc(Cl)cc1NC(=O)N(C)CCc1c(C)nn(C)c1C | 18.6% | x | -15.0% | -3.6% | 2.4%[59 µM] | x
COC(=O)c1ccc(N/C(C)=C/C(=O)c2ccc(C)o2)cc1 | -16.2% | -2.1% | -35.6% | 89.1µM* | 4.0%[12.7 µM] | -3.3
COc1ccccc1CCn1c(=O)c(CCc2ccccc2)nc2cncnc21 | x | x | x | x | -2.3%[0.501 µM] | x
CCOC(=O)c1sc(NC(=O)CN2CCN(c3ccc(OC)cc3)CC2)nc1C | u | -15.5% | 35.5µM* | 56.2µM* | 39.8µM* | 1.3
CC[n+]1c(C)cc2c(sc3ccccc32)c1C | 44.1% | -4.9% | -18.6% | u | 22.4µM* | -2.8

Compound activity deposited in PubChem by National Center for Advancing Translational Sciences (NCATS).
